assay: A549 cell viability effects, profiling panel, calcein-AM fluorescence, 48 h, basal (AID 1162); settings: higher = more signal; note: test concentration not given here

| Compound | z-score |
| --- | --- |
| CC(C)(C)OC(=O)CC[C@]1(C(=O)N2CCCCC2)COC(c2ccc(OCCCO)cc2)=N1 | -0.34 |
| O=C1[C@@]23C=C(Br)[C@H](C[C@@H]2COC3)[C@@]12CO2 | -0.0321 |
| O=C1C[C@@](C(=O)NCc2ccccc2)(c2ccc([N+](=O)[O-])cc2)[C@@H](c2ccc(CO)cc2I)N1CC12CC3CC(CC(C3)C1)C2 | -1.84 |
| O=C1C[C@@](C(=O)NCC(F)(F)F)(c2ccc([N+](=O)[O-])cc2)[C@@H](c2ccc(CO)cc2)N1CC12CC3CC(CC(C3)C1)C2 | -1.8 |
| CN1C(=O)C2C=CC(C(O)c3ccc(I)cc3)N(Nc3ccccc3)C2C1=O (stereo unspecified) | -0.596 |
| COc1cc(C(O)C2C=CC3C(=O)N(Cc4ccccc4)C(=O)C3N2n2cnnc2)cc(OC)c1OC (stereo unspecified) | 1.39 |
| C=C(COC)/C(=C/C[C@@H](OC(=O)c1ccncc1)c1ccccc1OCCO)c1cc(C(=O)OC)ccc1OC | 2.37 |
| CC(C)C[C@@H]1NC(=O)[C@@]23C(=O)N[C@@H](Cc4ccccc4)C2[C@H](C)[C@@]2(C)O[C@H]2C3/C=C/C/C=C\CNC(=O)[C@@H](C)NC1=O (stereo partly specified) | -0.366 |
| CCCNC(=O)[C@@]1(Sc2ccc(C)cc2)CC(=O)N(C(C)C)[C@@H]1c1ccc(CO)cc1I | 0.505 |
| CN1C(=O)C2C(C1=O)C1C=C(CCCO)C2C(c2cccs2)N1Cc1cc2c(cc1Br)OCO2 (stereo unspecified) | 0.952 |
| C=C(CCCC)/C(=C/C[C@H](OC(C)=O)c1ccc(OCCO)cc1)c1cc(C(=O)OC)ccc1OC | 0.899 |
| COC(=O)[C@@]1(Cc2ccc(OC)cc2)[C@H]2c3cc(C(=O)N4CCCC4)n(Cc4ccc(OC(F)(F)F)cc4)c3C[C@H]2CN1C(=O)c1ccccc1 | -0.77 |
| CS(=O)(=O)CCOC(=O)C1=CC(CCCO)=CC(C2CC2)N(Cc2cccc(OC(F)(F)F)c2)C=C1C(=O)OCCS(C)(=O)=O (stereo unspecified) | 0.78 |
| COC(=O)C1=CC(CCCO)=CC(C)N(Cc2cccc(OC(F)(F)F)c2)C=C1C(=O)OC (stereo unspecified) | 1.35 |
| [N-]=[N+]=NCc1ccccc1[C@@H]1OC(c2ccc(OCCCO)cc2)=N[C@]1(Cc1ccccc1)C(=O)NCCN1CCOCC1 | 0.239 |
| CC(C)C(=C=CC[C@@H](O)c1cccc(OCCO)c1)C[C@@H](O)c1ccccn1 | -0.171 |

| Compound | z-score |
| --- | --- |
| O=C(NCC(O)CO)[C@@]1(CCS(=O)(=O)c2ccccc2)COC(c2ccc(OCCCO)cc2)=N1 (stereo partly specified) | -0.696 |
| CCOC(=O)C1=C[C@@H](c2ccccc2)N(S(=O)(=O)c2ccc(C)cc2)[C@H]1c1ccccc1 | -0.834 |
| CC(C)OC(=O)CC(=O)CC(O)c1ccc([N+](=O)[O-])cc1 (stereo unspecified) | 1.78 |
| COC(=O)C1N=C(c2ccc(OCCCO)cc2)N(c2ccccc2)O1 (stereo unspecified) | 0.893 |
| NC(=O)NCC#Cc1ccc2c(c1)[C@]1(C(=O)N2)[C@H](C(=O)N2CCN(c3ncccn3)CC2)[C@H]2C(=O)O[C@H](c3ccccc3)[C@H](c3ccccc3)N2[C@@H]1c1ccc(OCCO)cc1 | 0.0404 |
| [N-]=[N+]=Nc1ccccc1C[C@]1(C(=O)O)N=C(c2ccc(OCCCO)cc2)O[C@H]1c1ccccc1 | 0.855 |
| C=C(/C(=C/C[C@@H](OC(C)=O)c1ccc(OCCO)cc1)c1cc(C(=O)OC)ccc1OC)C(C)C | 0.679 |
| COc1ccc(NC(=O)O[C@H]2[C@@H]3OC(=O)[C@H](Cc4cccc(Br)c4)C/C=C/C[C@@H](Cc4cccc(Br)c4)C(=O)O[C@H]3[C@@H](OC)O[C@@H]2CO)cc1 | -0.102 |
| [N-]=[N+]=NCc1ccccc1[C@H]1OC(c2ccc(OCCCO)cc2)=N[C@@]1(CCS(=O)(=O)c1ccccc1)C(=O)NCc1ccccc1 | 2.47 |
| COc1cc(NN2C(C(O)C3CCCCC3)C=CC3C(=O)N(C)C(=O)C32)cc(OC)c1OC (stereo unspecified) | -0.536 |
| O=C1[C@@H]2[C@@H](CC(COc3ccccc3)=C3[C@@H](CCc4ccccc4)OB(O)C[C@@H]32)C(=O)N1Cc1ccccc1 | -0.607 |
| O=C1OCCC=C[C@H]2OC34C=CCN(c5ccc(Cl)cc5)C(=O)[C@H]3N(CCCCCCO)C(=O)[C@@H]4C12 (stereo partly specified) | 1.26 |
| CCOC(=O)C[C@H]1[C@H](OC(=O)c2ccccc2-c2ccccc2)[C@@H](NC(=O)c2ccc3ccccc3n2)c2cc(OCCCO)ccc2N1C(=O)c1ccccc1 | 0.198 |
| COC(=O)[C@@]1(Cc2ccc(OC)cc2)[C@H]2c3cc(C(=O)N4CCCC4)n(Cc4ccc(S(C)(=O)=O)cc4)c3C[C@H]2CN1C(=O)c1ccccc1 | -0.112 |
| C=C[C@@H](C)[C@@H](OC(=O)Nc1ccc(SC)cc1)c1ccc(OCCO)cc1 | -0.555 |
